# From PubChem
# CHX counter: counter-screen for Shiga toxin inhibitors: cycloheximide protein synthesis inhibition; AID 2314; actives 12% (n = 300,000); max response, %; cell reporter, cycloheximide protein synthesis inhibition counterscreen; in the data active means max response mostly above about 13%, no sharp cut-off; inactive means mostly below about 14%; further: read at 38.3 µM for the half of the compounds with a filed dose; 0% is about no effect
# Pf growth 48h: P. falciparum growth inhibition at 48 hours (one generation). AID 504832. P. falciparum luciferase growth in erythrocytes, 48 h. actives 5.9% (n = 310,000). Potency, µM (highest dose often 28.7 µM), for the others: at the top dose activity change, negative = inhibition, hits mostly inhibitors; further: potency means the concentration at half of the fitted maximal effect; on the % scale 0 is the no-effect control and ±100 the full control effect
#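 Parasite viability was followed by luminescence of a genomically integrated firefly luciferase. Cultures held 0.1% parasitemia at 2% hematocrit (final), incubated under 5% CO2 at 37 C.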
# Shiga toxin inh: blocks Shiga toxin action in Vero cells; Vero cells, Shiga toxin protein synthesis inhibition reporter; inhibition, % at 38.7 µM; actives 9.2% (n = 290,000); AID 2315; in the data active means inhibition mostly above about 28%, no sharp cut-off; inactive means mostly below about 43%; further: 0% is about no effect
# Pf growth 96h: P. falciparum growth inhibition at 96 hours. actives 6.9% (n = 320,000). AID 504834. Potency, µM (series often up to 28.7 µM), without a hit: at the highest dose activity change, negative = inhibition, actives largely listed as inhibitors. P. falciparum luciferase reporter growth, 96 h; further: potency means the concentration at half of the fitted maximal effect; on the % scale 0 is the no-effect control and ±100 the full control effect
#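 Compounds incubated with erythrocytes infected by luciferase-expressing P. falciparum (2% hematocrit, 0.05% parasitemia final) for 96 hours, 37 C in 5% CO2. Growth inhibition scored as decreased luciferase luminescence.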
# * = called active by the depositor; i = inactive; ? = inconclusive; . = not tested or not shown; + = active, no number; [ ] = another dose, or the depositor's remark. Shown are actives, neighbours in structure and some others; about 21% of the full set was active somewhere. Unless noted, the call rests on the fitted dose curve; in most records, active means well fitted inhibition curve with a large enough effect; inconclusive means small, poorly fitted or top-dose-only effect, or another doubt; inactive means no such curve, though single readings can be large or run the other way.
SMILES,CHX counter,Pf growth 48h,Shiga toxin inh,Pf growth 96h
Cc1ccc(OCC(=O)NCCCNC(=O)c2ccncc2)cc1C,-1,-13%,-2,-19%
CN(C(=O)CSc1nnc(-c2c[nH]c3ccccc23)n1C1CC1)C1CCS(=O)(=O)C1 (configuration not stated),.,-11%,.,?
COc1cccc(OCc2nnc(SCC(=O)OC3CCCCC3)n2C)c1,-4,?,-16,17%
COc1cc(OC)cc(-c2nc(-c3ccccc3OC)no2)c1,4,27%,31,9%
O=C(N/N=C/c1cccs1)c1n[nH]c2c1CCCC2,6,14%,-21,47%
COc1ccccc1N(CC(=O)Nc1ccccc1C(=O)N1CCOCC1)S(C)(=O)=O,-6,8%,2,0%
O=S(=O)(c1ccc(N=C2NN=C(c3cc(F)ccc3F)CS2)cc1)N1CCOCC1,6,2.3µM*,3,?
O=C(Nc1ccc(F)cc1F)c1cc2nc3c(c(C(F)(F)F)n2n1)CCCC3,26*,129%,24,10µM*
O=C(Nc1ccccc1N1CCN(C(=O)c2ccc(Cl)cc2)CC1)c1cc(Br)ccc1Cl,1,6.6µM*,-5,4.7µM*
COc1ccc2[nH]c(C)c(CCNCc3cc(OC)c4c(c3)OCO4)c2c1,.,7.4µM*,.,?
C=C1N[C@]2(C(=O)COC(C)=O)[C@@H](C[C@H]3[C@@H]4CCC5=CC(=O)C=C[C@]5(C)[C@H]4[C@@H](O)C[C@@]32C)O1,.,?,.,9.5µM*
Cc1ccccc1CSCC(=O)N1CCN(c2ccccc2)CC1,23*,28%,70*,7%
O=C(Oc1ccc(-c2cnc3ccccc3n2)cc1)c1ccc(Cl)c([N+](=O)[O-])c1,37*,212%,48*,24%
CCOc1cc(CNCCc2ccc(S(N)(=O)=O)cc2)ccc1OCc1ccc(Cl)cc1,-4,9.3µM*,-20,?
CCCCCCn1c(=O)c(C(=O)Nc2nc(CC(=O)OCC)cs2)c(O)c2ccccc21,-1,12µM*,2,-1%
Cc1cc(C)c(S(=O)(=O)NC2CC(C)(C)NC(C)(C)C2)cc1Br,-3,?,-8,?
COc1cccc(CNC(=O)C(=O)N2CCC3(CC2)OCCN3S(=O)(=O)c2ccc(C)cc2)c1,.,-24%,.,?
CCN(CC(=O)Nc1ccc(NC(C)=O)cc1)C(=O)C1(c2ccccc2)CC1,.,-22%,.,-14%
O=C(Nc1ccc2c(c1)OCO2)c1ccc(CO)cc1,.,356%,.,i
Cc1cccc(-c2sc(Nc3ccccc3)n[n+]2-c2ccc(F)cc2)c1,-1,15%,-2,?
CCCOc1ccc(C(F)(F)F)cc1NC(=O)C1CC(=O)N(Cc2ccco2)C1 (configuration not stated),.,?,.,-26%
CCN(CC(=O)Nc1ccc2c(c1)OCCO2)C(=O)c1ccc(Cl)cc1Cl,.,89%,.,143%
Cc1[nH]c2ccc(C(=O)NCCN3CCOCC3)cc2c1C,1,3%,-7,6%
COc1ccc(OC)c(C(C(=O)NC2CCCCC2)N(C(=O)c2ccccn2)c2cccnc2)c1 (configuration not stated),-3,-9%,-9,2%
Cc1ccc(CNC(=O)C2CCN(C(=O)Nc3ccc(C)cc3)CC2)cc1,23,-13%,31,5%
SMILES,CHX counter,Pf growth 48h,Shiga toxin inh,Pf growth 96h
Nc1nc(-c2cccnc2)nn1C(=O)c1ccccc1Cl,-1,5%,-12,56%
O=C(Nc1nc2ccccc2n1Cc1ccccc1)c1ccc(COc2ccccc2[N+](=O)[O-])o1,-1,1.9µM*,-7,?
CCOc1ccccc1CN1CCCC(C(=O)Nc2cccc(-n3cccn3)c2)C1 (configuration not stated),-4,?,4,30%
COC(=O)c1c(NC(=O)CN2CCN(c3cccc(Cl)c3)CC2)sc(C)c1C,-3,10%,-6,17%
O=C(NCc1ccco1)C1CCCN(S(=O)(=O)c2ccc(Br)cc2)C1 (configuration not stated),1,-15%,-16,15µM*
Cc1cc(C2=NNC(=Nc3ccccc3)SC2)c(C)n1C,35*,-23%,69*,-8%
Cc1csc(SC(C)C(=O)Nc2ccccc2C)n1 (configuration not stated),.,-14%,.,-3%
CCn1c(SCC(=O)n2c(C)c(C)c3ccccc32)nnc1-c1ccco1,-5,4%,30,6.6µM*
O=C/C=C/c1c(-c2ccccc2)cc2oc3ccccc3cc1-2,27*,?,77,?
Cn1c(=O)c(=O)n(C)c2cc(S(=O)(=O)NCCOc3ccccc3Cl)ccc21,1,19%,-11,29%
COc1cc(OC)cc(C(=O)N=c2sc3ccccc3n2C)c1,29*,351%,33*,143%
O=C(Nc1ccccc1N1CCN(C(=O)c2ccccc2)CC1)c1ccccc1Cl,1,0%,-1,?
CCOc1ccccc1NC(=S)N1CCC(NC(=O)C(C)(C)C)CC1,7,-3%,-6,12%
CC[C@H](Cc1c(I)cc(I)c(N)c1I)C(=O)O,.,-6%[12.8 µM],.,0%[12.8 µM]
O=C(COC(=O)CSc1ccc([N+](=O)[O-])cc1)NCCC1=CCCCC1,.,-24%,.,-3%
NCC(c1ccc(Cl)cc1Cl)c1c[nH]c2ccccc12 (configuration not stated),-2,?,-8,?
N#Cc1cc(Sc2ccccn2)c([N+](=O)[O-])cc1C#N,8,3.7µM*,-10,69%
O=C(NCCc1ccccc1)c1ccccc1NS(=O)(=O)N1CCCC1,33*,50%,43*,.
CC(C)NC(=O)Nc1cccs1,-3,?,10,?
CC(SCc1ccccc1)C(=O)N/N=C/c1ccc(OCC(=O)NCc2ccco2)cc1 (configuration not stated),-2,4%,-8,1.7µM*
Cc1cc(Cl)ccc1NC(=O)CN1C(=O)C(=O)N(C2CCCC2)C1=O,.,?,.,-1%
CC(C)(C)OC(=O)NCCCC[C@H](NC(=O)c1[nH]cnc1C(=O)Nc1ccc(Cl)cc1)C(=O)OC(C)(C)C,1,5.2µM*,-4,5.9µM*
Nc1cc(C(=O)O)ccc1Nc1ccccc1,8,32%,14,12%
COc1ccc([C@]23Cc4ccccc4C(O2)c2c(c4ccc(OC)cc4oc2=O)O3)cc1,38*,?,+,1.7µM*
COc1ccc2c(c1OC)C(=O)O[C@@H]2[C@H]1c2c(cc3c(c2OC)OCO3)CCN1C,-2,?,-5,?
CCOc1ccc(N(CC(=O)Nc2cccnc2)S(=O)(=O)c2ccc(C)cc2)cc1,.,13µM*,.,2%
CNC(=S)N/N=C(\C)c1cccc([N+](=O)[O-])c1,-1,4%,-4,17%
